PubChem BioAssay
Values without a mark were called inactive. No rule for the calls is given here.

Molecular target: Pantothenate synthetase (Mycobacterium tuberculosis (strain ATCC 25618 / H37Rv)) (UniProt P9WIL5)
Assay: Recombinant Mtb pantothenate synthetase (PanC) inhibitors, coupled enzyme, confirmatory (AID 375);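 also: 0% = full reaction with vehicle and 100% = no enzyme background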
Settings: coupled enzyme assay; at 10 µM, active compounds read high

Sequence of Pantothenate synthetase (Mycobacterium tuberculosis (strain ATCC 25618 / H37Rv)) (P9WIL5 whole entry, looked up): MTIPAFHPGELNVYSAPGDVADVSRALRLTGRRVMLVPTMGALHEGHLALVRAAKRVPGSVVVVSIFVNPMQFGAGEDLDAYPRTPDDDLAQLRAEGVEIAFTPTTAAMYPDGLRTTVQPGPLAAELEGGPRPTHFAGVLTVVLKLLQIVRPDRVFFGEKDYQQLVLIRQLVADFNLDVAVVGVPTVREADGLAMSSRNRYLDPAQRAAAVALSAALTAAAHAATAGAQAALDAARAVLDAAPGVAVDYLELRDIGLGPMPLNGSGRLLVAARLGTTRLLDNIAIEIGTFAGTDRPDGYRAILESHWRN

Compound | inhibition
O=C(Nc1cccc2c1CCCC2)C1CCN(c2nnnn2-c2ccccc2)CC1 | 5%
CCn1c(SCc2cc(=O)[nH]c3ccccc23)nc2c1c(=O)n(C)c(=O)n2C | 5%
CCC(=O)N1CCc2cc(S(=O)(=O)CCC(=O)Nc3ccc(F)c(F)c3)ccc21 | 0%
CSc1ccc2c(c1)N(CCC1CCCCN1C)c1ccccc1S2 (stereo not given) | 11%
CN(CCNS(=O)(=O)c1ccc2c(c1)oc(=O)n2C)Cc1ccccc1 | 0%
CCOc1ccc(NC(=O)C2CC(=O)N(CC)C(=Nc3ccc4c(c3)OCO4)S2)cc1 (stereo not given) | 3%
Cc1nn(-c2ccccc2)c(C)c1C(=O)OCC(=O)c1c(N)n(CC(C)C)c(=O)n(C)c1=O | 9%
CCOc1ccc2ccccc2c1C(=O)N1CCN(c2ccccc2)CC1 | 9%
O=C(c1ccco1)N1CCN(c2nc(C(F)(F)F)nc3c2nnn3Cc2ccccc2)CC1 | 0%
COCCNc1nc(C(C)(C)C)nc2c1nnn2Cc1ccccc1Cl | 0%
COc1ccccc1N=Cc1nc(-c2ccccc2)oc1OC(C)=O | 0%
O=S(=O)(NCCSc1ccccc1)c1cccs1 | 0%
COc1ccc(Cn2nnnc2C(c2cccs2)N2CCOCC2)cc1 (stereo not given) | 3%
CCCn1nnc(NCc2ccc(OCc3cccs3)c(OC)c2)n1 | 0%
NS(=O)(=O)c1ccc(CCNC(=O)CCC2COc3ccccc3O2)cc1 (stereo not given) | 0%
Cc1ccc(S(=O)(=O)c2nc(-c3ccco3)oc2SCC(=O)NCC2CCCO2)cc1 (stereo not given) | 0%
c1ccc(-c2noc(C34CC5CC(CC(C5)C3)C4)n2)nc1 | 6%
CCOC(=O)CNS(=O)(=O)c1c(C)noc1C | 0%
Fc1ccc(-n2c(Cc3ccccc3)nnc2SCc2nc(-c3cccs3)no2)cc1 | 0%
Cc1ccc(S(=O)(=O)N2CCN(c3nc(C(C)C)c4c(c3C#N)CC(C)(C)OC4)CC2)cc1 | 0%
CCOC(=O)N1CCN(C(=O)Nc2ccc(Cl)cc2)CC1 | 0%
CCOC(=O)c1ccc(N=Cc2nc(-c3ccccc3)oc2OC(C)=O)cc1 | 0%
CCCCOC(=O)c1[nH]c2c(c1C)C(=O)CC(c1cc(OC)c(OC)c(OC)c1)C2 (stereo not given) | 10%
CN(CC(=O)Nc1ccncc1)S(=O)(=O)c1ccccc1 | 10%
COc1cccc(NC(=O)C2CCCN2C(=O)Nc2cccc(F)c2)c1 (stereo not given) | 0%
